Laboratory results as given in PubChem BioAssay AID602428 (Sanford-Burnham Center for Chemical Genomics, 2012).
About 980 (39%) of roughly 2,500 compounds were called active.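 How the source made its calls: active means mean inhibition at 5 µM reaching about 45% (limit read from the data); inactive means the rest.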 This excerpt belongs to a sample that is enriched for actives.

Assay: blockers of Gli reporter signaling – single concentration, luciferase luminescence, Sufu-KO-LIGHT cells, confirmation (AID 602428);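 further: plate controls were DMSO-treated cells for no effect and wells lacking cells for full effect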
Conditions: at 5 µM, stronger effect = higher value
In the case of `CCOc1cccc(=NC2CCCCC2)c2c(C)[nH]c(C)c12`, the inhibition is reported as 86.4% (active).
